Bioassay records deposited in PubChem BioAssay by National Center for Advancing Translational Sciences (NCATS).
ATXN2 expr inh = ATXN2 expression inhibition. HEK-293 ATXN2-luciferase reporter, luminescence, 24 h. Potency, µM (series often up to 57 µM), for the others: at the highest dose activity change, negative = inhibition, actives largely listed as inhibitors. actives 0.72% (n = 360,000). AID 1745845; also: potency is read from the fitted curve at half-maximal effect; % is scaled to controls: 0 for no effect and ±100 for the full control effect; nearly all actives have a fitted effect of over 55% in size
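qHTS (up to 57 uM final) was run with 24 h compound exposure of reporter cells at 37 °C. Each well was multiplexed: SteadyGlo luminescence measured ATXN2-luciferase expression after a fluorogenic Gly-Phe-AFC viability readout (25 uM final).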
DRD3 antagonist = D3 dopamine receptor (human) antagonism; max response, negative = inhibition, %; P35462; actives 2.5% (n = 360,000); AID 652054; D3R cells, DiscoveRx beta-arrestin luminescence, antagonist mode; hits give low values; in the data active = max response below about -50%; inconclusive = no clear call, values can overlap the other calls; also: % is scaled to controls: 0 for no effect and ±100 for the full control effect
Target sequence (P35462 whole entry, looked up): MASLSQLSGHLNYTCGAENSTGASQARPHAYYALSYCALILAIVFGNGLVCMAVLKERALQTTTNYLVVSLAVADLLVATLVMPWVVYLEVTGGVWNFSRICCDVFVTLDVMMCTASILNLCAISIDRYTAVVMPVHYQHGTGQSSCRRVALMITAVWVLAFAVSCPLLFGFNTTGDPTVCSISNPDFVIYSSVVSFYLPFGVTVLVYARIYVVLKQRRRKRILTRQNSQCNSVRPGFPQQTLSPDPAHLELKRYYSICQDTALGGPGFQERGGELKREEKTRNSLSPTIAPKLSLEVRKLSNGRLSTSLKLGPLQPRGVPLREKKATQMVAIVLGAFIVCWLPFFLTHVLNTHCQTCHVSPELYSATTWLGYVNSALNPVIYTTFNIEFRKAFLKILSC
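Cells plated overnight at 1500 cells/well, then exposed to library compounds with dopamine controls for 90 minutes at 37 degrees C. DiscoveRx reagent added for 30–60 minutes at room temperature; luminescence read, quantitative HTS format.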
S2 tox = cell viability loss in ATXN counter-screen | S2 cells (HEK-293 line with an ATXN2-luciferase reporter) viability, CellTiter-Fluor protease fluorescence, 24 h | actives 0.49% (n = 400,000) | AID 651635 | Potency, µM (doses to about 56.7 µM), usual class: cytotoxic; also: potency is read from the fitted curve at half-maximal effect; nearly all actives have a fitted effect of over 40% in size
DRD3 agonist = D3 dopamine receptor (human) agonism; P35462; D3R DiscoveRx beta-arrestin cells, luminescence, 90 min; max activation, %; actives 0.58% (n = 410,000); in the data active = max activation above about 30%; also: 0% is about no effect
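Agonist-mode cell screen: cells plated at 1500/well and incubated overnight at 37 °C, then exposed to library compounds for 90 min at 37 °C. Detection reagent was added for 30–60 min at room temperature, and luminescence was read.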
HepG2 tox = kills HepG2 cells in TGF-b inhibitor counter-screen; HepG2 CAGA-GFP viability, ATP luminescence, 18 h; Potency, µM (doses to about 46.1 µM), inactives show at the top dose activity change, negative = cytotoxicity, most hits filed as cytotoxic; actives 0.76% (n = 410,000); AID 588856; also: potency is read from the fitted curve at half-maximal effect
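HepG2 CAGA-GFP cells (1000/well, DMEM with 1% FBS) received compound, then TGF-beta at 500 pg/mL final, and were incubated 18 hours at 37 degrees C. Viability was read by CellTiter-Glo luminescence. Media-only wells were set as complete cell-killing and DMSO as no toxicity.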
TGFb inhibitor = inhibitors of TGF-b signaling; Potency, µM (top dose mostly 46.1 µM), for the others: at the top dose activity, negative = inhibition, usual class: inhibitors; AID 588855; actives 1.2% (n = 410,000); HepG2 CAGA-GFP TGF-b/SMAD3 reporter, GFP fluorescence, 18 h; TGF-beta stimulated, 500 pg/mL final; also: potency is read from the fitted curve at half-maximal effect; % is scaled to controls: 0 for no effect and ±100 for the full control effect; nearly all actives have a fitted effect of over 65% in size
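Cell-based qHTS in HEPG2 carrying a CAGA-GFP Smad reporter; compounds added before 500 pg/mL final TGF-beta, 18 h incubation at 37 degrees C, GFP fluorescence quantified per cell by imaging cytometry.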
* marks the source's active call; other numbers are inactive results; i = inactive; ? = inconclusive; . = not tested or not shown; [ ] = remark or other dose. Only some compounds are listed: those with a hit (about 4.7% of all), similar ones and a draw of the others. Unless noted, calls follow the shape of the dose curve; as a rule, active = well fitted curve in the direction sought with a large enough effect; inconclusive = small, poorly fitted or top-dose-only effect, or another doubt; inactive = no such curve, though single readings can be large; an effect the other way counts as inactive or inconclusive.

SMILES	ATXN2 expr inh	DRD3 antagonist	S2 tox	DRD3 agonist	HepG2 tox	TGFb inhibitor
CCOC(=O)[C@]12Cc3cc(OC)ccc3[C@H]1N(C1CCCCC1)C(=O)c1ccccc12	4.47µM*	-63.8*	7.08µM*	-5.1	.	.
Cc1[nH]c2ccccc2c1CCN	3.8%	-2.8	i	-8.6	-4.0%	4.0%
CC1CCCC(C)N1/N=C/c1c[nH]c2ccc(Br)cc12 (stereo not given)	-36.2%	-76.0*	i	-14.2	17.8µM*	?
CC(C)[C@H]1C(=O)N[C@H](CO)Cc2c[nH]c3cccc(c23)N1C	-1.2%	.	.	.	.	.
O=C(C[C@@H]1C[C@@H]2c3cc(NS(=O)(=O)c4ccc(F)cc4)ccc3O[C@@H]2[C@H](CO)O1)N1CCc2ccccc2C1	-5.7%	-17.5	?	-5.7	-1.2%	-3.4%
C[C@H]1[C@H]2Cc3ccc(O)cc3[C@]1(C)CCN2CCc1ccccc1	.	.	?	-17.3	.	.
O=C(c1ccc2c3c(cccc13)CC2)C1CCCN(CC2CC2)C1 (stereo not given)	-33.6%	-80.8*	i	-27.2	-12.1%	-2.7%
COC(=O)C(O)(c1ccc(NC(=O)c2cccs2)cc1)C(F)(F)F (stereo not given)	.	-62.0*	i	-15.9	-22.8%	-7.9%
O=C1C=C(N2CC2)c2ccccc2C1=O	.	-16.7	?	-5.1	-110.0%	15.8µM*
COc1ccc(CN2CCCC(C(=O)c3ccc(Cl)cc3)C2)c(OC)c1 (stereo not given)	-23.2%	-59.7*	i	-10.6	-29.6%	-24.1%
CN1CCC(c2c[nH]c3ccc(O)cc23)CC1	2.4%	?	i	-0.6	1.8%	16.3%
Cc1ccc2c(c1)C1CN(C)CCC1N2C(=O)c1cccs1 (stereo not given)	-2.6%	20.3	i	2.4	12.6%	5.7%
CC1Sc2c(C(=O)O)c(=O)c3cc(F)c(N4CCNCC4)cc3n21 (stereo not given)	6.0%	.	i	.	.	.
COc1cccc(CN2CC=C(c3ccc(F)cc3)CC2)c1	-3.9%	-77.5*	i	-26.2	7.7%	-16.5%
C[C@H]1CCCC=CC2C[C@H](O)C[C@@H]2[C@H](O)C=CC(=O)O1 (stereo not given in full)	?	.	.	.	-43.1%	0.126µM*
O=C(N[C@H]1N=C(c2ccccc2F)c2cccc3c2N(CC3)C1=O)c1cc2ccccc2[nH]1	46.3%	.	?	-8.1	.	.
Cc1cc(Cl)ccc1C(=O)C1CCCN(C2CCSCC2)C1 (stereo not given)	-20.2%	-75.6*	i	-24.8	-5.9%	12.1%
CN1CCN(c2cc(N3CCCC3)c([N+](=O)[O-])cc2F)CC1	-13.8%	-78.5*	?	1.9	-25.6%	-7.1%
C[N+]1(C)CCO[C@](O)(c2ccc(-c3ccc([C@]4(O)C[N+](C)(C)CCO4)cc3)cc2)C1	.	.	i	.	.	.
CN1CCc2cc(O)cc3c2[C@H]1Cc1ccc(O)c(O)c1-3	?	-84.0*	i	-32.5	-14.6%	7.4%
CC#C[C@]1(O)CC[C@H]2[C@@H]3C[C@H](C)C4=CC(=O)CC[C@]4(C)[C@H]3CC[C@@]21C	-26.6%	.	i	.	.	.
CC(=O)c1ccc(N2CCN(S(=O)(=O)c3cc(-c4onc(C)c4C)ccc3C)CC2)cc1	.	.	.	4.2	-20.8%	?
O=c1[nH]c(CN2CC=C(c3ccccc3)CC2)nc2scc(-c3ccccc3)c12	.	-7.1	i	67.5*	4.8%	-20.4%
COc1ccc2ccc(O)c(CN3CC=C(c4ccccc4)CC3)c2c1	.	?	?	0.4	-37.7%	?
Cc1cccc(OCC(=O)N2CCN(Cc3ccc4c(c3)OCO4)CC2)c1	-17.6%	?	i	-4.2	-1.5%	4.4%
SMILES	ATXN2 expr inh	DRD3 antagonist	S2 tox	DRD3 agonist	HepG2 tox	TGFb inhibitor
CC(C)c1c(C(=O)NC(c2cccnc2)C(F)(F)F)cnn1-c1nccc(-c2cccs2)n1 (stereo not given)	.	.	i	.	.	.
CC(C)c1ccc2c(c1)C(N1CCNCC1)Cc1ccc(F)cc1S2 (stereo not given)	?	-62.9*	?	-10.1	-91.2%	17.8µM*
COc1ccc2c3c1O[C@H]1[C@H](O)CC[C@H]4[C@@H](C2)N(C)CC[C@@]341	3.4%[116 µM]	.	i	4.7	.	.
COc1ccc(CN2CCCC(C(=O)c3ccccc3SC)C2)cc1O (stereo not given)	.	-60.7*	i	-7.1	-41.3%	-20.7%
CCCCCCCCCC[N+](C)(C)CCCCCCCCCC	.	.	.	0.7	.	.
CCOC(=O)c1cnc(N2CC2)nc1N	15.8µM*	-4.8	28.2µM*	-0.3	-3.1%	-8.3%
O=C1NCN(c2ccccc2)C12CCN(C(c1ccccc1OC(F)(F)F)c1nnnn1Cc1ccccc1)CC2 (stereo not given)	-20.0%	92.2	.	30.2*	-46.2%	?
c1ccc(CCN2CCC(N3CCN(c4ccccc4)CC3)CC2)cc1	12.3%	-24.3	i	68.9*	3.1%	15.5%
CC(=O)O/C(=C1\CC2C3CC=C4CC(OC(C)=O)CCC4(C)C3CCC2(C)C1=O)C(F)(F)F (stereo not given)	-28.5%	-70.3*	i	-8.4	-21.8%	-11.5%
CCOC(=O)[C@]12Cc3cc(OC)ccc3[C@H]1N(C(C)C)C(=O)c1cc(OC)ccc12	?	?	14.1µM*	-1.1	.	.
O=C(c1cc(F)ccc1F)C1CCCN(Cc2cc(Cl)ccc2O)C1 (stereo not given)	-13.3%	?	i	-14.7	-8.3%	-19.6%
COc1ccc2c(c1)c(=O)c(C(=O)c1ccc(Cl)cc1)cn2CC(=O)Nc1ccc2c(c1)OCCO2	?	.	?	3.8	1.1%	2.6%
OC[C@@H](O)[C@H]1O[C@@H]2O[C@H](C(Cl)(Cl)Cl)O[C@@H]2[C@H]1O	.	.	.	4.3	.	.
O=C(Nc1ccccc1)N(Cc1ccc2c(c1)OCO2)C1CCN(Cc2ccccc2)CC1	-3.9%	.	i	-31.8	-33.5%	?
CCCCCCCCCCCC[N+](C)(C)CCOc1ccccc1	31.6µM*	.	?	-25.0	.	.
O=c1[nH]c2ccccc2n1C1CCN(C(CCc2ccccc2)c2nnnn2C2CCCC2)CC1 (stereo not given)	25.1µM*	14.8	?	7.4	-29.7%	?
CCOC(=O)[C@]12Cc3cc(OC)ccc3[C@H]1N(C)C(=O)c1ccccc12	16.2%	-18.3	i	-3.5	.	.
O=C(c1ccc(C(F)(F)F)cc1)C1CCCN(C2CCSCC2)C1 (stereo not given)	-3.7%	-57.4*	i	-17.5	-6.5%	-0.5%
